Reference: the supplement of paper PMC4022240
± gives the standard deviation.

What was measured:
Experiment in all cases: peptide microarray binding signal (635 nm), min-max normalized on array (fraction of array maximum); higher = stronger binding
Details in all cases: peptide region: H3 1-13
[1] = molecular target: T1, HaloTag-ATRX ADD domain (163-292)
T1 chain: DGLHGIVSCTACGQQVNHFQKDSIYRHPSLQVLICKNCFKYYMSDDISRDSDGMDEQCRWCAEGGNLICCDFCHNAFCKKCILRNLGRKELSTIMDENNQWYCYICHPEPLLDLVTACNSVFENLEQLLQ
Experimental: (§1)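 Histone 13-mer peptides were synthesized as cellulose conjugates with a C-terminal 20-atom PEG linker and printed in triplicate on nitrocellulose. The sequence given is the unmodified backbone; PTMs (Kme1/2/3, Kac, Sph/Tph, Rme/Rme2a/Rme2s, Rcit) are listed in the label and the 'peptide modifications' condition. Slides were probed at 4 °C for 1 h with biotin-labelled (HQ)5-HaloTag reader fusions (ATRX-ADD, ING2-PHD) then streptavidin-Alexa647, or with rabbit histone antibodies then anti-rabbit Alexa647. The mean 635 nm signal of the triplicate spots was scaled 0-1 between the lowest and highest values on each array.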

[2] = molecular target: HaloTag-ING2 PHD (mouse Ing2 200-280)
Experimental: as §1

[3] = molecular target: anti-H3K4me3 antibody ab8580
Experimental: as §1

[4] = molecular target: anti-H3K9me3 antibody ab8898
Experimental: as §1

[5] = peptide modifications: H3R2me1, binder concentration: 1:2,000 dilution
[6] = peptide modifications: H3R2me1, binder concentration: 1:10,000 dilution
[7] = peptide modifications: H3R2me2a H3K4me1, binder concentration: 1:2,000 dilution
[8] = peptide modifications: H3R2me2a H3K4me1, binder concentration: 1:10,000 dilution
[9] = peptide modifications: H3R2me1 H3T6ph, binder concentration: 1:2,000 dilution
[10] = peptide modifications: H3R2me1 H3T6ph, binder concentration: 1:10,000 dilution
[11] = peptide modifications: H3R2me1 H3K4me2, binder concentration: 1:2,000 dilution
[12] = peptide modifications: H3R2me1 H3K4me2, binder concentration: 1:10,000 dilution
[13] = peptide modifications: H3R2me1 H3T3ph, binder concentration: 1:2,000 dilution
[14] = peptide modifications: H3R2me1 H3T3ph, binder concentration: 1:10,000 dilution
[15] = peptide modifications: H3R2me1 H3K9me3, binder concentration: 1:2,000 dilution
[16] = peptide modifications: H3R2me1 H3K9me3, binder concentration: 1:10,000 dilution
[17] = peptide modifications: H3R2me2a H3K4me2, binder concentration: 1:2,000 dilution
[18] = peptide modifications: H3R2me2a H3K4me2, binder concentration: 1:10,000 dilution
[19] = peptide modifications: H3R2me2a H3K4me3, binder concentration: 1:2,000 dilution
[20] = peptide modifications: H3R2me2a H3K4me3, binder concentration: 1:10,000 dilution
[21] = peptide modifications: H3R2cit H3T6ph, binder concentration: 1:2,000 dilution
[22] = peptide modifications: H3R2cit H3T6ph, binder concentration: 1:10,000 dilution
[23] = peptide modifications: H3R2me2a H3K4ac, binder concentration: 1:2,000 dilution
[24] = peptide modifications: H3R2me2a H3K4ac, binder concentration: 1:10,000 dilution

B1: H3 1-13 A Rme T K Q T A R K S T G G (peptide)
chain: ARTKQTARKSTGG
[1]; peptide modifications: H3R2me1, binder concentration: 50 nM
  peptide microarray binding signal: 0.0145 ± 0.00019
[1]; peptide modifications: H3R2me1, binder concentration: 500 nM
  peptide microarray binding signal: 0.0334 ± 0.0026
[2]; peptide modifications: H3R2me1, binder concentration: 10 nM
  peptide microarray binding signal: 0.0175 ± 0.0043
[2]; peptide modifications: H3R2me1, binder concentration: 100 nM
  peptide microarray binding signal: 0.0456 ± 0.0031
[3]; [5]
  peptide microarray binding signal: 0.000698 ± 1.7e-05
[3]; [6]
  peptide microarray binding signal: 0.000742
[4]; [5]
  peptide microarray binding signal: 0.00202 ± 0.0002
[4]; [6]
  peptide microarray binding signal: 0.000461

B2: H3 1-13 A Rme2a T Kme Q T A R K S T G G (peptide)
chain: ARTKQTARKSTGG
[1]; peptide modifications: H3R2me2a H3K4me1, binder concentration: 50 nM
  peptide microarray binding signal: 0.0111 ± 0.00026
[1]; peptide modifications: H3R2me2a H3K4me1, binder concentration: 500 nM
  peptide microarray binding signal: 0.0211 ± 0.001
[2]; peptide modifications: H3R2me2a H3K4me1, binder concentration: 10 nM
  peptide microarray binding signal: 0.00585 ± 0.00028
[2]; peptide modifications: H3R2me2a H3K4me1, binder concentration: 100 nM
  peptide microarray binding signal: 0.0274 ± 0.013
[3]; [7]
  peptide microarray binding signal: 0.0329 ± 0.01
[3]; [8]
  peptide microarray binding signal: 0.0417 ± 0.011
[4]; [7]
  peptide microarray binding signal: 0.00468 ± 0.00097
[4]; [8]
  peptide microarray binding signal: 0.00352 ± 0.00019

B3: H3 1-13 A Rme T K Q Tph A R K S T G G (peptide)
chain: ARTKQTARKSTGG
[1]; peptide modifications: H3R2me1 H3T6ph, binder concentration: 50 nM
  peptide microarray binding signal: 0.00589 ± 0.00086
[1]; peptide modifications: H3R2me1 H3T6ph, binder concentration: 500 nM
  peptide microarray binding signal: 0.00971 ± 0.00097
[2]; peptide modifications: H3R2me1 H3T6ph, binder concentration: 10 nM
  peptide microarray binding signal: 0.00269 ± 4e-05
[2]; peptide modifications: H3R2me1 H3T6ph, binder concentration: 100 nM
  peptide microarray binding signal: 0.0186 ± 0.0023
[3]; [9]
  peptide microarray binding signal: 0.000774 ± 4.3e-05
[3]; [10]
  peptide microarray binding signal: 0.000799 ± 2.2e-05
[4]; [9]
  peptide microarray binding signal: 0.0018 ± 6.1e-05
[4]; [10]
  peptide microarray binding signal: 0.000634 ± 1.2e-05

B4: H3 1-13 A Rme T Kme2 Q T A R K S T G G (peptide)
chain: ARTKQTARKSTGG
[1]; peptide modifications: H3R2me1 H3K4me2, binder concentration: 50 nM
  peptide microarray binding signal: 0.00715 ± 0.0002
[1]; peptide modifications: H3R2me1 H3K4me2, binder concentration: 500 nM
  peptide microarray binding signal: 0.017 ± 0.0047
[2]; peptide modifications: H3R2me1 H3K4me2, binder concentration: 10 nM
  peptide microarray binding signal: 0.219 ± 0.059
[2]; peptide modifications: H3R2me1 H3K4me2, binder concentration: 100 nM
  peptide microarray binding signal: 0.175 ± 0.047
[3]; [11]
  peptide microarray binding signal: 0.269 ± 0.14
[3]; [12]
  peptide microarray binding signal: 0.0639 ± 0.0072
[4]; [11]
  peptide microarray binding signal: 0.00439 ± 0.0014
[4]; [12]
  peptide microarray binding signal: 0.00392 ± 0.00093

B5: H3 1-13 A Rme Tph K Q T A R K S T G G (peptide)
chain: ARTKQTARKSTGG
[1]; peptide modifications: H3R2me1 H3T3ph, binder concentration: 50 nM
  peptide microarray binding signal: 0.00649 ± 0.00021
[1]; peptide modifications: H3R2me1 H3T3ph, binder concentration: 500 nM
  peptide microarray binding signal: 0.0224 ± 0.0029
[2]; peptide modifications: H3R2me1 H3T3ph, binder concentration: 10 nM
  peptide microarray binding signal: 0.00382 ± 7e-05
[2]; peptide modifications: H3R2me1 H3T3ph, binder concentration: 100 nM
  peptide microarray binding signal: 0.0254 ± 0.0015
[3]; [13]
  peptide microarray binding signal: 0.00321 ± 0.0015
[3]; [14]
  peptide microarray binding signal: 0.00183 ± 0.00011
[4]; [13]
  peptide microarray binding signal: 0.00154 ± 0.00026
[4]; [14]
  peptide microarray binding signal: 0.000692 ± 1.5e-05

B6: H3 1-13 A Rme T K Q T A R Kme3 S T G G (peptide)
chain: ARTKQTARKSTGG
[1]; peptide modifications: H3R2me1 H3K9me3, binder concentration: 50 nM
  peptide microarray binding signal: 1 ± 0.14
[1]; peptide modifications: H3R2me1 H3K9me3, binder concentration: 500 nM
  peptide microarray binding signal: 1 ± 0.23
[2]; peptide modifications: H3R2me1 H3K9me3, binder concentration: 10 nM
  peptide microarray binding signal: 0.0582 ± 0.011
[2]; peptide modifications: H3R2me1 H3K9me3, binder concentration: 100 nM
  peptide microarray binding signal: 0.106 ± 0.024
[3]; [15]
  peptide microarray binding signal: 0.088 ± 0.024
[3]; [16]
  peptide microarray binding signal: 0.0951 ± 0.017
[4]; [15]
  peptide microarray binding signal: 0.544 ± 0.12
[4]; [16]
  peptide microarray binding signal: 0.357 ± 0.091

B7: H3 1-13 A Rme2a T Kme2 Q T A R K S T G G (peptide)
chain: ARTKQTARKSTGG
[1]; peptide modifications: H3R2me2a H3K4me2, binder concentration: 50 nM
  peptide microarray binding signal: 0.00837 ± 0.00013
[1]; peptide modifications: H3R2me2a H3K4me2, binder concentration: 500 nM
  peptide microarray binding signal: 0.0168 ± 0.00084
[2]; peptide modifications: H3R2me2a H3K4me2, binder concentration: 10 nM
  peptide microarray binding signal: 0.0141 ± 0.00071
[2]; peptide modifications: H3R2me2a H3K4me2, binder concentration: 100 nM
  peptide microarray binding signal: 0.0206 ± 0.0044
[3]; [17]
  peptide microarray binding signal: 0.0754 ± 0.017
[3]; [18]
  peptide microarray binding signal: 0.0898 ± 0.0086
[4]; [17]
  peptide microarray binding signal: 0.00464 ± 0.0004
[4]; [18]
  peptide microarray binding signal: 0.00386 ± 0.00011

B8: H3 1-13 A Rme2a T Kme3 Q T A R K S T G G (peptide)
chain: ARTKQTARKSTGG
[1]; peptide modifications: H3R2me2a H3K4me3, binder concentration: 50 nM
  peptide microarray binding signal: 0.00912 ± 0.00034
[1]; peptide modifications: H3R2me2a H3K4me3, binder concentration: 500 nM
  peptide microarray binding signal: 0.0301 ± 0.00069
[2]; peptide modifications: H3R2me2a H3K4me3, binder concentration: 10 nM
  peptide microarray binding signal: 0.0149 ± 0.0016
[2]; peptide modifications: H3R2me2a H3K4me3, binder concentration: 100 nM
  peptide microarray binding signal: 0.013 ± 0.0056
[3]; [19]
  peptide microarray binding signal: 0.989 ± 0.041
[3]; [20]
  peptide microarray binding signal: 0.193 ± 0.0034
[4]; [19]
  peptide microarray binding signal: 0.249 ± 0.031
[4]; [20]
  peptide microarray binding signal: 0.0997 ± 0.026

B9: H3 1-13 A Rcit T K Q Tph A R K S T G G (peptide)
chain: ARTKQTARKSTGG
[1]; peptide modifications: H3R2cit H3T6ph, binder concentration: 50 nM
  peptide microarray binding signal: 0.00621 ± 0.00039
[1]; peptide modifications: H3R2cit H3T6ph, binder concentration: 500 nM
  peptide microarray binding signal: 0.0199 ± 0.0043
[2]; peptide modifications: H3R2cit H3T6ph, binder concentration: 10 nM
  peptide microarray binding signal: 0.00382 ± 0.00065
[2]; peptide modifications: H3R2cit H3T6ph, binder concentration: 100 nM
  peptide microarray binding signal: 0.0157 ± 0.0039
[3]; [21]
  peptide microarray binding signal: 0.00345 ± 0.00082
[3]; [22]
  peptide microarray binding signal: 0.00348 ± 0.00034
[4]; [21]
  peptide microarray binding signal: 0.00166 ± 0.00026
[4]; [22]
  peptide microarray binding signal: 0.00173 ± 0.00011

B10: H3 1-13 A Rme2a T Kac Q T A R K S T G G (peptide)
chain: ARTKQTARKSTGG
[1]; peptide modifications: H3R2me2a H3K4ac, binder concentration: 50 nM
  peptide microarray binding signal: 0.0125 ± 0.00079
[1]; peptide modifications: H3R2me2a H3K4ac, binder concentration: 500 nM
  peptide microarray binding signal: 0.0335 ± 0.0053
[2]; peptide modifications: H3R2me2a H3K4ac, binder concentration: 10 nM
  peptide microarray binding signal: 0.0118 ± 0.0039
[2]; peptide modifications: H3R2me2a H3K4ac, binder concentration: 100 nM
  peptide microarray binding signal: 0.0337 ± 0.0021
[3]; [23]
  peptide microarray binding signal: 0.00455 ± 0.00093
[3]; [24]
  peptide microarray binding signal: 0.00639 ± 0.00058
[4]; [23]
  peptide microarray binding signal: 0.0124 ± 0.0014
[4]; [24]
  peptide microarray binding signal: 0.0053 ± 0.00063
